“And” between values parts separate entries of the source, which are not always exact repeats. Equal entries are not always repeated. The campaign covered roughly 5,500 compounds. About 2,000 (36%) were called active. About 18% were inconclusive and are not listed. No stated cut-off is given here; in the data, active means normalized growth mostly below about 0.91 (no sharp cut-off); inconclusive means no clear call, values can overlap the other calls; inactive means mostly above about 0.92. The list shows a part of the results.
Experiment: chemical genetic growth profiling, strain panel (AID 1159580);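 further: tested at 20 µM; growth read once vehicle control cultures reached saturation at 30 °C; 1 = growth at the plate median or of vehicle wells; lower values mean less growth of the strain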
Conditions: S. cerevisiae deletion strains, growth OD

Measured: normalized growth

C[C@@H]1CCC2[C@](C)(CO)[C@@H](O)CC[C@]2(C)[C@@]12CC[C@@](CO)(CCO)O2 (stereo partly specified)
inactive: locus YAL021C, strain ccr4, active compounds read low 0.991 | locus YAL026C, strain drs2, active compounds read low 0.985 | locus YAL030W, strain snc1, active compounds read low 0.987 | locus YBL061C, strain skt5, active compounds read low 0.967 | locus YBR009C, strain hhf1, active compounds read low 0.977 | locus YBR021W, strain FUR4, active compounds read low 0.998 | locus YBR023C, strain chs3, active compounds read low 0.983 | locus YBR171W, strain sec66, active compounds read low 0.965 | locus YBR229C, strain ROT2, active compounds read low 0.997 | locus YBR231C, strain swc5, active compounds read low 0.997 | locus YBR279W, strain paf1, active compounds read low 0.991 | locus YCL011C, strain gbp2, active compounds read low 0.994 | locus YCL016C, strain dcc1, active compounds read low 0.989 | locus YCL029C, strain bik1, active compounds read low 0.986 | locus YCL061C, strain MRC1, active compounds read low 0.975 | locus YCL069W, strain vba3, active compounds read low 0.979 | locus YCR088W, strain abp1, active compounds read low 0.979 | locus YDL005C, strain med2, active compounds read low 0.972 | locus YDL035C, strain GPR1, active compounds read low 1.02 | locus YDL040C, strain nat1, active compounds read low 0.972 | locus YDL074C, strain BRE1, active compounds read low 1 | locus YDL101C, strain DUN1, active compounds read low 1 | locus YDL134C, strain PPH21, active compounds read low 1.04 | locus YDL185W, strain tfp1, active compounds read low 0.987 | locus YDL192W, strain arf1, active compounds read low 0.994 | locus YDR001C, strain nth1, active compounds read low 0.986 | locus YDR069C, strain doa4, active compounds read low 0.963 | locus YDR101C, strain arx1, active compounds read low 0.995 | locus YDR137W, strain rgp1, active compounds read low 1.01 | locus YDR159W, strain sac3, active compounds read low 0.933 | locus YDR162C, strain NBP2, active compounds read low 1.06 | locus YDR195W, strain ref2 0.959 | locus YDR297W, strain sur2, active compounds read low 0.996 | locus YDR318W, strain mcm21, active compounds read low 0.994 | locus YDR334W, strain swr1, active compounds read low 0.976 | locus YDR335W, strain msn5, active compounds read low 0.978 | locus YDR388W, active compounds read low 0.974 | locus YDR392W, strain spt3, active compounds read low 0.975 | locus YDR502C, strain sam2, active compounds read low 1.01 | locus YEL003W, strain gim4, active compounds read low 0.974 | locus YEL037C, strain rad23, active compounds read low 0.968 | locus YEL061C, strain CIN8 (second series), active compounds read low 0.98 | locus YEL061C, strain CIN8, active compounds read low 1.01 | locus YER015W, strain faa2, active compounds read low 0.99 | locus YER016W, strain bim1, active compounds read low 0.981 | locus YER110C, active compounds read low 0.983 | locus YER111C, strain swi4, active compounds read low 0.959 | locus YER155C, strain BEM2 (second series), active compounds read low 0.958 | locus YER155C, strain BEM2, active compounds read low 0.993 | locus YER167W, strain BCK2, active compounds read low 1 | locus YFR010W, strain ubp6, active compounds read low 0.957 | locus YGL078C, strain dbp3, active compounds read low 0.985 | locus YGL086W, strain mad1, active compounds read low 1.03 | locus YGL167C, strain pmr1, active compounds read low 0.976 | locus YGL173C, strain kem1, active compounds read low 0.979 | locus YGL227W, strain vid30, active compounds read low 0.978 | locus YGL240W, strain doc1, active compounds read low 0.966 | locus YGL248W, strain PDE1, active compounds read low 1 | locus YGL253W, strain hxk2, active compounds read low 0.944 | locus YGR078C, strain PAC10, active compounds read low 1.03 | locus YGR135W, strain pre9, active compounds read low 0.983 | locus YGR229C, strain SMI1, active compounds read low 1.04 | locus YGR252W, strain gcn5, active compounds read low 1.02 | locus YHR013C, strain ard1, active compounds read low 0.959 | locus YHR027C, strain rpn1, active compounds read low 0.983 | locus YHR030C, strain SLT2, active compounds read low 1 and 0.991 | locus YHR079C, strain IRE1 (second series), active compounds read low 0.981 | locus YHR079C, strain IRE1, active compounds read low 0.99 | locus YHR094C, strain hxt1, active compounds read low 0.982 | locus YHR129C, strain ARP1, active compounds read low 1 | locus YHR142W, strain chs7, active compounds read low 0.977 | locus YHR200W, strain rpn10, active compounds read low 0.985 | locus YIL066C, strain RNR3, active compounds read low 1.02 | locus YIL073C, strain SPO22, active compounds read low 0.979 | locus YIL125W, strain kgd1, active compounds read low 0.975 | locus YIR030C, strain dcg1, active compounds read low 0.991 | locus YJL092W, strain hpr5, active compounds read low 0.977 | locus YJL095W, strain BCK1 (second series), active compounds read low 0.983 | locus YJL095W, strain BCK1, active compounds read low 1.04 and 0.955 | locus YJL115W, strain asf1, active compounds read low 0.986 | locus YJL129C, strain trk1, active compounds read low 0.966 | locus YJL134W, strain LCB3, active compounds read low 0.991 | locus YJL154C, strain vps35, active compounds read low 0.982 | locus YJL164C, strain tpk1, active compounds read low 1 | locus YJL166W, strain qcr8, active compounds read low 0.98 | locus YJL168C, strain set2, active compounds read low 0.989 | locus YJL187C, strain SWE1 (second series), active compounds read low 1 | locus YJL187C, strain SWE1, active compounds read low 0.981 | locus YJR043C, strain POL32, active compounds read low 1.04 | locus YJR066W, strain TOR1, active compounds read low 0.976 | locus YJR075W, strain HOC1, active compounds read low 1.04 | locus YKL009W, strain mrt4, active compounds read low 0.976 | locus YKL068W, active compounds read low 0.986 | locus YKL085W, strain MDH1 (second series), active compounds read low 0.99 | locus YKL085W, strain MDH1, active compounds read low 0.99 | locus YKL160W, strain elf1, active compounds read low 0.988 | locus YKR001C, strain vps1, active compounds read low 1.01 | locus YKR026C, strain gcn3, active compounds read low 0.978 | locus YKR091W, strain srl3, active compounds read low 0.988 | locus YLL001W, strain dnm1, active compounds read low 0.991 | locus YLL026W, active compounds read low 0.982 | locus YLL041C, strain sdh2, active compounds read low 0.977 | locus YLR027C, strain aat2, active compounds read low 0.98 | locus YLR039C, strain RIC1, active compounds read low 1.09 | locus YLR058C, strain SHM2, active compounds read low 1 | locus YLR102C, strain apc9, active compounds read low 0.977 | locus YLR113W, strain HOG1, active compounds read low 0.991 | locus YLR221C, strain rsa3, active compounds read low 0.953 | locus YLR258W, strain gsy2, active compounds read low 0.969 | locus YLR262C, strain YPT6 (second series), active compounds read low 1.01 | locus YLR262C, strain YPT6, active compounds read low 1.09 | locus YLR268W, strain sec22, active compounds read low 0.996 | locus YLR320W, strain mms22, active compounds read low 0.971 | locus YLR330W, strain CHS5, active compounds read low 0.995 | locus YLR342W, strain FKS1 (second series), active compounds read low 0.995 | locus YLR342W, strain FKS1, active compounds read low 0.969 | locus YLR357W, strain rsc2, active compounds read low 0.95 | locus YLR370C, strain arc18, active compounds read low 0.977 | locus YLR371W, strain rom2, active compounds read low 0.982 | locus YLR384C, strain iki3, active compounds read low 0.974 | locus YLR418C, strain cdc73, active compounds read low 1.03 | locus YML016C, strain PPZ1, active compounds read low 0.997 | locus YML032C, strain rad52, active compounds read low 0.97 | locus YML120C, strain ndi1, active compounds read low 0.992 | locus YML124C, strain tub3, active compounds read low 0.993 | locus YMR058W, strain fet3, active compounds read low 0.973 | locus YMR078C, strain ctf18, active compounds read low 1 | locus YMR125W, strain sto1, active compounds read low 0.982 | locus YMR129W, active compounds read low 0.986 | locus YMR205C, strain PFK2, active compounds read low 1.01 | locus YMR223W, strain ubp8, active compounds read low 1 | locus YMR231W, strain pep5, active compounds read low 0.951 | locus YMR307W, strain GAS1, active compounds read low 1.15 | locus YNL067W, strain RPL9B, active compounds read low 1.03 | locus YNL071W, strain lat1, active compounds read low 0.989 | locus YNL153C, strain GIM3, active compounds read low 1.04 | locus YNL183C, strain NPR1, active compounds read low 0.977 | locus YNL209W, strain ssb2, active compounds read low 0.992 | locus YNL233W, strain BNI4, active compounds read low 1.02 | locus YNL248C, strain rpa49, active compounds read low 0.976 | locus YNL250W, strain rad50, active compounds read low 0.985 | locus YNL271C, strain bni1, active compounds read low 1.01 | locus YNL298W, strain CLA4, active compounds read low 0.968 | locus YNL307C, strain MCK1, active compounds read low 0.982 | locus YNL322C, strain KRE1 (second series), active compounds read low 1 | locus YNL322C, strain KRE1, active compounds read low 1.01 | locus YNR049C, strain mso1, active compounds read low 0.971 | locus YNR052C, strain pop2, active compounds read low 0.983 | locus YOL012C, strain htz1 1.2 | locus YOL147C, strain pex11, active compounds read low 0.989 | locus YOR001W, strain rrp6, active compounds read low 0.956 | locus YOR061W, strain CKA2, active compounds read low 1 | locus YOR069W, strain VPS5, active compounds read low 0.991 | locus YOR070C, strain gyp1, active compounds read low 0.973 | locus YOR080W, strain dia2, active compounds read low 0.972 | locus YOR083W, strain WHI5, active compounds read low 1 | locus YOR106W, strain vam3, active compounds read low 1.03 | locus YOR136W, strain idh2, active compounds read low 0.984 | locus YOR144C, strain elg1, active compounds read low 0.999 | locus YOR184W, strain ser1, active compounds read low 1.02 | locus YOR231W, strain MKK1, active compounds read low 1 | locus YOR265W, strain rbl2, active compounds read low 0.996 | locus YOR270C, strain vph1, active compounds read low 0.971 | locus YOR290C, strain snf2, active compounds read low 0.967 | locus YOR316C, strain cot1, active compounds read low 0.975 | locus YPL051W, strain arl3, active compounds read low 0.965 | locus YPL078C, strain atp4, active compounds read low 0.995 | locus YPL106C, strain sse1, active compounds read low 0.987 | locus YPL240C, strain hsp82, active compounds read low 0.981 | locus YPL241C, strain CIN2, active compounds read low 1.01 | locus YPL256C, strain CLN2, active compounds read low 0.996 | locus YPR119W, strain clb2, active compounds read low 0.997 | locus YPR141C, strain kar3, active compounds read low 0.984 | locus YPR163C, strain tif3, active compounds read low 0.983 | locus YPR167C, strain met16, active compounds read low 1.01 | strain wtn01, active compounds read low 0.98

— PubChem BioAssay AID1159580 (chemical genetic matrix, 2015)
